In the library only some 1.7% were active in any assay of this set; here they are far more common.
GLP-1R inv ag = qHTS of GLP-1 Receptor Inverse Agonists (Inhibition Mode); Glucagon-like peptide 1 receptor (Homo sapiens), P43220; HEK293 GLP-1R CRE-luciferase, luminescence, 24 h; GLP-1R form is constitutively active; Potency, µM (top dose mostly 38.3 µM), for inactives: at the highest dose activity change, negative = inhibition, most hits filed as inhibitors; 410,000 tested, 1.6% active; also: % is scaled to controls: 0 for no effect and ±100 for the full control effect; nearly all actives have a fitted effect of over 55% in size
Target sequence (P43220 whole entry, looked up): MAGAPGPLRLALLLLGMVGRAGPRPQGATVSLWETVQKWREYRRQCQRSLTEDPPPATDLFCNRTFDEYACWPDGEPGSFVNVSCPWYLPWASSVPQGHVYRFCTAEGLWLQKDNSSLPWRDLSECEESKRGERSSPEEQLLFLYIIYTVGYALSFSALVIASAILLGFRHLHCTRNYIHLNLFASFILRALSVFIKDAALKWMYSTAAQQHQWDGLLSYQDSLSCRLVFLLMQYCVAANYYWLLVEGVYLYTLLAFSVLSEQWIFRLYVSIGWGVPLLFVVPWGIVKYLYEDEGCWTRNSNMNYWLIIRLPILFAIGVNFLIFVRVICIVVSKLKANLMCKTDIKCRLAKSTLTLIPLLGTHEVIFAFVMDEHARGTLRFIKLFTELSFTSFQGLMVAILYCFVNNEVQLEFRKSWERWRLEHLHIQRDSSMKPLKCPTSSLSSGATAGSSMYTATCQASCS
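qHTS in 1536-well format: reporter HEK293 cells expressing constitutive GLP-1R activity in DMEM + 10% Nu serum, 24 hr with compounds at 37 deg C, luminescence read after 12 min with detection reagent.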
GLP1R ag = qHTS of GLP-1 Receptor Agonists; 380,000 tested, 0.007% active; HEK293 GLP-1R CRE-luciferase, luminescence, 4-6 h; cells express a hypersensitive GLP-1R form; Potency, µM (titrated, usually from 45.6 µM), for inactives: top-dose activation, most hits filed as activators; also: % of control where 0% means no effect
PTHR1 agonist = qHTS for PTHR1 Agonists: Primary Screen; HEK293 GP2 PTHR1 cells, GloSensor cAMP luminescence, 1 h; Potency, µM (titrated, usually from 115 µM), without a hit: top-dose activation, hits mostly activators; Parathyroid hormone/parathyroid hormone-related peptide receptor (Homo sapiens), Q03431; 410,000 tested, 0.075% active; also: nearly all actives have a fitted effect of over 55% in size
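HEK-293-derived GP2 cells expressing PTHR1 and a GloSensor cAMP reporter, 3,000/well, plated overnight, given luciferin plus IBMX (each 0.5 mM as added) for 1 h at 37 °C, then compound for 1 h at 37 °C. Luminescence was read after 15 min at room temperature.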
GLP1R cytotox = qHTS of GLP-1 Receptor Inverse Agonists: Cytotox Screen; HEK293 cAMP-luciferase reporter cells, luminescence, 24 h; Potency, µM (series often up to 38.3 µM), without a hit: at the highest dose activity change, negative = inhibition, usual class: inhibitors; 410,000 tested, 0.13% active; AID 624418, 2012;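 also: loss of luciferase light is scored as toxicity; % is scaled to controls: 0 for no effect and ±100 for the full control effect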
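MLSMR compounds, 24 hr on cells at 37 deg C/5% CO2; luminescence after luciferase reagent (12 min RT). Inhibition counted as the undesired cytotoxic outcome.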
Numbers without * were called inactive; [ ] = another dose, or the depositor's remark. Calls follow the shape of the dose curve; as a rule, active = well fitted curve in the direction sought with a large enough effect; inconclusive = small, poorly fitted or top-dose-only effect, or another doubt; inactive = no such curve, though single readings can be large; an effect the other way counts as inactive or inconclusive. Potency is read from the fitted curve at half-maximal effect.

Results for Cc1c(C#N)sc(C(N)=O)c1C ?
GLP-1R inv ag: 0%; GLP1R ag: 1%; PTHR1 agonist: inactive; GLP1R cytotox: -4%

Results for Cc1ccc2c(c1)C(=O)C(=O)N2Cc1ccc(OC(C)C)cc1 ?
GLP-1R inv ag: 1.1µM*; PTHR1 agonist: 0%; GLP1R cytotox: inconclusive

How did Cc1cc(C(=O)COC(=O)C2=COCCO2)c(C)n1-c1cccc(F)c1 do in these assays?
GLP-1R inv ag: 10µM*; GLP1R ag: 4%; PTHR1 agonist: -11%; GLP1R cytotox: 2%

Results for C/C(=N/NC(=O)c1ccoc1C)C12CC3CC(CC(C3)C1)C2 ?
GLP-1R inv ag: inconclusive; GLP1R ag: -12%; PTHR1 agonist: -9%[57.5 µM]; GLP1R cytotox: 0%

How did CC(C)c1ccc(S(=O)(=O)N2CCC(C(=O)NCC3(N(C)C)CCCCC3)CC2)cc1 do in these assays?
GLP-1R inv ag: inconclusive; GLP1R ag: -1%; PTHR1 agonist: inactive; GLP1R cytotox: -13%

Results for NC(N)=N/N=C/c1ccc(Br)cc1 ?
GLP-1R inv ag: 5µM*; GLP1R ag: -5%; PTHR1 agonist: inactive; GLP1R cytotox: inconclusive

What do the screens show for `COc1nnc(-c2ccc(N3CCCCC3)c(NC(=O)c3ccccc3Cl)c2)c2ccccc12`?
GLP-1R inv ag: 3.5µM*; PTHR1 agonist: -48%; GLP1R cytotox: -11%

What do the screens show for `COC(=O)c1scc(-c2ccc(C)cc2)c1S(=O)(=O)Nc1cccc(Cl)c1C`?
GLP-1R inv ag: 10µM*; PTHR1 agonist: inactive; GLP1R cytotox: 0%

What do the screens show for `COc1ccc(NC(=O)CN(c2ccc(OC)cc2)S(=O)(=O)c2ccc(OC)c(OC)c2)cc1`?
GLP-1R inv ag: 1%; GLP1R ag: 7%; PTHR1 agonist: -14%; GLP1R cytotox: 3%

What do the screens show for `COc1ccccc1NC(=O)CN(c1cc(C)cc(C)c1)S(=O)(=O)c1c(C)[nH]c(=O)[nH]c1=O`?
GLP-1R inv ag: -18%; PTHR1 agonist: -14%; GLP1R cytotox: 1%

What do the screens show for `Cc1ccc(C23CC4CC(CC(C(=O)N5CCN(C)CC5)(C4)C2)C3)cc1`?
GLP-1R inv ag: 8.9µM*; GLP1R ag: 9%; PTHR1 agonist: inactive; GLP1R cytotox: 12%

How did CCC(C)Sc1cccc(-c2nc3cc(C)ccn3c2NC2CCCCC2)c1 (configuration not stated) do in these assays?
GLP-1R inv ag: 5µM*; GLP1R ag: 2%; PTHR1 agonist: -84%; GLP1R cytotox: inconclusive

What do the screens show for `CC[C@H]1OC(=O)[C@H](C)C(=O)[C@H](C)[C@@H](OC2O[C@H](C)C[C@H](N(C)C)[C@@H]2O)[C@@](C)(OC)C[C@@H](C)C(=O)[C@@H](C)C2N(CCCCn3cnc(-c4cccnc4)c3)C(=O)O[C@@]21C` (some centres not stated)?
GLP1R ag: 12%

How did COC(=O)N[C@H](C(=O)N[C@@H](Cc1ccccc1)[C@@H](O)CN(Cc1ccc(-c2ccccn2)cc1)NC(=O)[C@@H](NC(=O)OC)C(C)(C)C)C(C)(C)C do in these assays?
GLP1R ag: -2%

How did COc1ccc(/C=C2\SC(=S)N(CCCC(=O)N3CCCCC3CCO)C2=O)cc1 (configuration not stated) do in these assays?
GLP-1R inv ag: 10µM*; GLP1R ag: 6%; PTHR1 agonist: inactive; GLP1R cytotox: inconclusive

Results for CCOC(=O)c1c(C)[nH]c(N=Nc2ccc(C)cc2)c1C ?
GLP-1R inv ag: inconclusive; GLP1R ag: 23%; PTHR1 agonist: -40%; GLP1R cytotox: inconclusive

What do the screens show for `CC(C)c1ccccc1-n1c(SCC(=O)c2ccc3c(c2)NC(=O)CO3)nc2ccccc2c1=O`?
GLP-1R inv ag: 10µM*; GLP1R ag: 14%; PTHR1 agonist: -5%; GLP1R cytotox: 14%

How did CCN(C(=O)CSc1nc(-c2ccccc2)no1)c1cccc(C)c1 do in these assays?
GLP-1R inv ag: 1.3µM*; PTHR1 agonist: -43%; GLP1R cytotox: -22%

What do the screens show for `CN(CC(=O)Nc1ccccc1Cl)C(=O)c1ccc(-c2cccc(C(F)(F)F)c2)o1`?
GLP-1R inv ag: inconclusive; GLP1R ag: 22%; PTHR1 agonist: -51%; GLP1R cytotox: -1%

How did OCCN(CCO)c1cc2c3ccccc3ccc2c2ccccc12 do in these assays?
GLP-1R inv ag: 10µM*; GLP1R ag: 13%; PTHR1 agonist: -10%; GLP1R cytotox: -3%

How did CCN1CCN(Cc2ccc(NC(=O)c3cc(NC(=O)c4nccnc4N)cc(OC)c3)cc2C(F)(F)F)CC1 do in these assays?
GLP-1R inv ag: inconclusive; GLP1R ag: -2%; PTHR1 agonist: inactive; GLP1R cytotox: 31%

Results for COc1ccc(-c2cc(C)no2)cc1S(=O)(=O)N1CCCN(Cc2ccc(F)cc2)C1 ?
GLP-1R inv ag: 7.1µM*; GLP1R ag: -1%; PTHR1 agonist: -3%; GLP1R cytotox: 4%

How did Cc1ccc(-n2cc(-c3ccccc3)c3c(N4CCOCC4)ncnc32)cc1 do in these assays?
GLP-1R inv ag: 3.5µM*; GLP1R ag: 7%; PTHR1 agonist: -11%; GLP1R cytotox: -17%

How did Cn1ncc2c(=S)nc(Cl)[nH]c21 do in these assays?
GLP-1R inv ag: 10µM*; GLP1R ag: 4%; PTHR1 agonist: inactive; GLP1R cytotox: inconclusive

How did CC(C)n1c(=O)c2ccccc2n1Cc1cn(C2CCCC2)nn1 do in these assays?
GLP-1R inv ag: 17%; GLP1R ag: -6%; PTHR1 agonist: -10%; GLP1R cytotox: 1%

What do the screens show for `O=C(NCCCCc1ccccc1)c1cccc(NC(=O)C2CCC2)c1`?
GLP-1R inv ag: 14%; GLP1R ag: 8%; PTHR1 agonist: inactive; GLP1R cytotox: 14%

What do the screens show for `CCCN(CC(=O)Nc1ccccc1OC)C(=O)c1ccc2[nH]c3c(c2c1)CC(C)CC3` (configuration not stated)?
GLP-1R inv ag: 10µM*; GLP1R ag: -21%; PTHR1 agonist: -21%; GLP1R cytotox: -7%

What do the screens show for `CCOC(=O)C1(Nc2nccs2)Sc2ccccc2NC1=O` (configuration not stated)?
GLP-1R inv ag: inconclusive; GLP1R ag: -6%; PTHR1 agonist: -15%; GLP1R cytotox: inconclusive

How did CCN(CC)C(=O)CSc1nnc(-c2ccccn2)n1-c1ccc(C)c(C)c1 do in these assays?
GLP-1R inv ag: -29%; GLP1R ag: 16%; PTHR1 agonist: inactive; GLP1R cytotox: -7%

What do the screens show for `CCCCCC(=O)Nc1nc(C)c(-c2csc(Nc3cc(OC)ccc3OC)n2)s1`?
GLP-1R inv ag: -3%; GLP1R ag: 0%; PTHR1 agonist: 45µM*; GLP1R cytotox: 1%

Results for CCN(Cc1nc(-c2ccc(Cl)cc2)no1)CC1CCCO1 (configuration not stated) ?
GLP-1R inv ag: 1.3µM*; GLP1R ag: 5%; PTHR1 agonist: -20%; GLP1R cytotox: 21%

What do the screens show for `O=C(c1cccc(Cl)c1)n1nc(-c2cccnc2)nc1NCc1ccccc1`?
GLP-1R inv ag: 12%; PTHR1 agonist: inactive; GLP1R cytotox: 0%

Compound activity from PubChem.
